These results are taken from PubChem BioAssay (NCI).

Among the test systems are NCI-H23 lung; NCI-H226 lung; NCI-H322M lung; HOP-62 NSCLC; NCI-H460 lung; HOP-92 NSCLC; NCI-H522 lung; A549/ATCC NSCLC; 786-0 renal; COLO 205 colon; DU-145 prostate; K-562 leukemia; MALME-3M melanoma; MDA-MB-231 breast; RXF 393 renal; SF-268 CNS; SF-295 CNS; SF-539 CNS; UACC-257 melanoma; M14 melanoma.
Common to all, as to assay: NCI-60 one-dose screen, 48 h (100 = growth as untreated, 0 = no growth, -100 = all killed)
Conditions in all cases: 10 µM unless noted

The panel holds about 83,000 compounds, 20% with a hit somewhere; the sample as a whole holds those more often.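 The test compound was applied at a single concentration to cells in 96-well plates for 48 hours, and percent growth was recorded.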 Values without a mark were called inactive. Calls of active or inactive are those of the source. Rule for the calls: active = growth percent below 10; inactive = the rest.

In the case of `CCN(CC)CCN1C(=O)c2c(c(C)c3c(oc4cc(OC)ccc43)c2C)C1=O`, the growth in the assay with NCI-H23 lung was 95.9%; with NCI-H226 lung, 27.8%; in the assay on NCI-H322M lung it was 85.3%; with HOP-62 NSCLC it was 95.9%; in the assay on NCI-H460 lung, 44.7%; with HOP-92 NSCLC it was 100%. The growth was 91.9% in the assay on NCI-H522 lung; 104% in the assay with A549/ATCC NSCLC; -74% (active) in the assay on 786-0 renal; 99.1% in the assay with COLO 205 colon; 75.1% with DU-145 prostate; -29.2% (active) in the assay on K-562 leukemia. In addition, the growth was 102% in the assay on MALME-3M melanoma; 58.4% in the assay with MDA-MB-231 breast; 73.1% in the assay on RXF 393 renal; 89.6% with SF-268 CNS; 89.4% in the assay on SF-295 CNS; 70.6% in the assay on SF-539 CNS. The growth in the assay with UACC-257 melanoma was 127%; in the assay on M14 melanoma, 98.9%.
Take `C#CCOc1ccc(C2=NN(CCCC)C3N=C(Cl)c4ncn(CCCC)c4N23)cc1OCC#C` (stereo not given): the growth in the assay on NCI-H23 lung is 86.9%; in the assay with NCI-H226 lung, 90.5%; in the assay with NCI-H322M lung, 88.8%; in the assay on HOP-62 NSCLC, 90.4%; in the assay on NCI-H460 lung, 88.6%; with HOP-92 NSCLC, 73.6%. Moreover, the growth in the assay with NCI-H522 lung was 74.7%; with A549/ATCC NSCLC, 80.3%; with 786-0 renal it was 102%; with COLO 205 colon, 103%; with DU-145 prostate, 94.1%; in the assay with K-562 leukemia, 71.2%. Also, the growth in the assay on MALME-3M melanoma is 107%; in the assay with MDA-MB-231 breast, 91.7%; in the assay on RXF 393 renal, 76.1%; with SF-268 CNS it was 90.1%; with SF-295 CNS, 88.4%; with SF-539 CNS, 101%. The growth with UACC-257 melanoma was 85.7%; in the assay on M14 melanoma, 92.2%.
Regarding `COC(=O)[C@@H](Cc1c[nH]c2ccccc12)NC(=O)[C@H](Cc1ccccc1)NCc1ccncc1`, the growth was 97.4% in the assay with NCI-H23 lung; 94.1% with NCI-H226 lung; 92.8% with NCI-H322M lung; 93.7% in the assay with HOP-62 NSCLC; 104% in the assay on NCI-H460 lung; 91.5% in the assay on HOP-92 NSCLC. Further, the growth was 73.5% in the assay on NCI-H522 lung; 83.9% with A549/ATCC NSCLC; 104% in the assay with 786-0 renal; 107% with COLO 205 colon; 108% in the assay with DU-145 prostate; 102% in the assay with K-562 leukemia. The growth with MALME-3M melanoma is 86.5%; in the assay on MDA-MB-231 breast it was 93.2%; with RXF 393 renal, 103%; in the assay with SF-268 CNS it was 96.9%; in the assay with SF-295 CNS, 106%; with SF-539 CNS, 103%. Further, the growth is 79.4% in the assay on UACC-257 melanoma and 103% in the assay on M14 melanoma.
For `Cn1cc(-c2nc(-c3c[nH]c4c(Cl)nccc34)cs2)c2ccccc21`, the growth in the assay with NCI-H23 lung is 98.6%; with NCI-H226 lung, 103%; in the assay on NCI-H322M lung, 99.4%; with HOP-62 NSCLC, 92.5%; with NCI-H460 lung it was 95.5%; with HOP-92 NSCLC it was 80.4%. The growth in the assay with NCI-H522 lung is 85.5%; in the assay with A549/ATCC NSCLC, 66.7%; in the assay with 786-0 renal, 87.4%; with COLO 205 colon it was 102%; with DU-145 prostate, 92.6%; with K-562 leukemia it was 89.3%. For the same molecule, the growth was 113% with MALME-3M melanoma; 98.9% in the assay with MDA-MB-231 breast; 90.4% in the assay with RXF 393 renal; 98.5% with SF-268 CNS; 103% in the assay on SF-295 CNS; 90.5% in the assay on SF-539 CNS. For the same molecule, the growth was 71.8% in the assay with UACC-257 melanoma and 97.2% in the assay on M14 melanoma.
For `Cc1cc([N+](=O)[O-])ccc1NC(=O)c1ccc2c(c1)nc(-c1ccccc1)n2C1CCCCC1`, the growth in the assay on NCI-H23 lung was 91.5%; with NCI-H226 lung, 93%; in the assay with NCI-H322M lung, 80%; with HOP-62 NSCLC, 91.8%; with NCI-H460 lung it was 87.3%; with HOP-92 NSCLC, 117%. For the same molecule, the growth in the assay on NCI-H522 lung is 63.1%; in the assay on A549/ATCC NSCLC, 78.8%; in the assay with 786-0 renal, 86.7%; with COLO 205 colon, 73.2%; in the assay on DU-145 prostate, 105%; in the assay with K-562 leukemia it was 49.9%. The growth with MALME-3M melanoma is 80.4%; with MDA-MB-231 breast it was 84.4%; in the assay on RXF 393 renal it was 96.5%; with SF-268 CNS, 77.1%; with SF-295 CNS it was 80.5%; with SF-539 CNS, 92.2%. Also, the growth in the assay with UACC-257 melanoma was 92.4%; with M14 melanoma it was 74.9%.
For the molecule `Oc1c(Cl)cc(Cl)c2ccc(CN3CCNCC3)nc12`, the growth with NCI-H23 lung was 52.7%; in the assay on NCI-H226 lung, 61.6%; in the assay with NCI-H322M lung it was 58.1%; in the assay on HOP-62 NSCLC, 29.3%; in the assay on NCI-H460 lung it was 31.8%; in the assay on HOP-92 NSCLC, 54.1%. Moreover, the growth in the assay with NCI-H522 lung is 67.8%; in the assay with A549/ATCC NSCLC it was 30.8%; in the assay on 786-0 renal it was 49.2%; with COLO 205 colon, 102%; in the assay with DU-145 prostate, 50.8%; with K-562 leukemia it was 19%. Also, the growth in the assay with MALME-3M melanoma was 67.9%; with MDA-MB-231 breast it was 59.3%; in the assay with RXF 393 renal, 60.3%; in the assay with SF-268 CNS, 39.9%; in the assay on SF-295 CNS, 39.4%; with SF-539 CNS it was 58.3%. For the same molecule, the growth is 70.9% in the assay on UACC-257 melanoma and 47.7% with M14 melanoma.
Take `CCOc1ccccc1NC(=O)CCC(=O)OC`: the growth was 109% in the assay on NCI-H23 lung; 101% in the assay with NCI-H226 lung; 96.5% with NCI-H322M lung; 94.8% with HOP-62 NSCLC; 108% in the assay on NCI-H460 lung; 110% in the assay with HOP-92 NSCLC. Further, the growth with NCI-H522 lung is 81.9%; in the assay with A549/ATCC NSCLC, 108%; in the assay with 786-0 renal it was 91.1%; in the assay with COLO 205 colon, 103%; with DU-145 prostate it was 107%; with K-562 leukemia it was 108%. Besides, the growth in the assay with MALME-3M melanoma is 72.9%; with MDA-MB-231 breast, 107%; in the assay on RXF 393 renal it was 109%; in the assay on SF-268 CNS, 96.9%; with SF-295 CNS, 104%; in the assay on SF-539 CNS, 97.4%. Also, the growth with UACC-257 melanoma was 123%; with M14 melanoma it was 100%.
